Reference: the supplement of paper PMC6555819

Columns and labels:
Assay in all cases: PBM binding z-score (relative to random genomic background probes); higher = stronger binding; sequences stand for … in GC…GCGATTGACAGCGTAGAATGAAGG
[1] = tested on: RARb homodimer (NR concentration 270 nM)
Procedure, shortened: (§1)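 Antibodies against each partner of ligand-free nuclear receptor dimers (one per run) detected binding on custom Agilent 4×180K protein-binding microarrays after 1 h incubation. The double-stranded probes had 34-nt variable regions carrying direct-repeat seeds, single-nucleotide variants, half-site ablations and random human genomic background sequences. Binding z-scores, from regression-normalized fluorescence, use the random background probes as reference.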

[2] = tested on: RARg:RXRa (NR concentration 270 nM, RXRa partner concentration 90 nM)
Procedure, shortened: as §1

[3] = tested on: RARg homodimer (NR concentration 270 nM)
Procedure, shortened: as §1

[4] = tested on: RXRa DBDmut IVT, anti-RXR (DBD mutation: RXRa K156A/R161A, NR concentration 90 nM)
Procedure, shortened: as §1

[5] = tested on: RXRa homodimer (NR concentration 180 nM)
Procedure, shortened: as §1

[6] = tested on: THRa:RXRa (NR concentration 90 nM, RXRa partner concentration 90 nM)
Procedure, shortened: as §1

[7] = tested on: THRa homodimer (NR concentration 90 nM)
Procedure, shortened: as §1

[8] = tested on: VDR homodimer (NR concentration 270 nM)
Procedure, shortened: as §1

## CCGACTGGGGCATGGTTACCATAACGCACAGCCA
[1]
  PBM binding z-score: -0.189
[2]
  PBM binding z-score: -0.0426
[3]
  PBM binding z-score: 0.399
[4]
  PBM binding z-score: -0.99
[5]
  PBM binding z-score: -0.131
[6]
  PBM binding z-score: -0.641
[7]
  PBM binding z-score: -0.739
[8]
  PBM binding z-score: -0.781

## CTACCAAGGTGAACAAGGTCGTTAATTACTATTC
[1]
  PBM binding z-score: 2.04
[2]
  PBM binding z-score: 1.86
[3]
  PBM binding z-score: 1.55
[4]
  PBM binding z-score: 1.48
[5]
  PBM binding z-score: 1.91
[6]
  PBM binding z-score: 3.19
[7]
  PBM binding z-score: 1.99
[8]
  PBM binding z-score: 2.64

## GCTAGTTGTTCAGTAAAAGGTCACACACCGGTCG
[1]
  PBM binding z-score: 5.07
[2]
  PBM binding z-score: 4.7
[3]
  PBM binding z-score: 4.28
[4]
  PBM binding z-score: 0.628
[5]
  PBM binding z-score: 5.06
[6]
  PBM binding z-score: 3.39
[7]
  PBM binding z-score: 1.77
[8]
  PBM binding z-score: 1.84

## GCTAGCAGGCCATTTGGGTCAATCAATGACGGGC
[1]
  PBM binding z-score: 1.62
[2]
  PBM binding z-score: 0.878
[3]
  PBM binding z-score: 1.21
[4]
  PBM binding z-score: 0.0646
[5]
  PBM binding z-score: 0.805
[6]
  PBM binding z-score: 1.87
[7]
  PBM binding z-score: 0.12
[8]
  PBM binding z-score: -0.0302

## CTACCGAGGTGAACAAGGTCGTTGATTACTATTC
[1]
  PBM binding z-score: 2.25
[2]
  PBM binding z-score: 2.19
[3]
  PBM binding z-score: 1.74
[4]
  PBM binding z-score: 1.74
[5]
  PBM binding z-score: 2.4
[6]
  PBM binding z-score: 3.6
[7]
  PBM binding z-score: 2.43
[8]
  PBM binding z-score: 3.13

## CAAACTAGGTCAAAGGTCCAAGTCGAGCCAACCA
[1]
  PBM binding z-score: 3.54
[2]
  PBM binding z-score: 4.98
[3]
  PBM binding z-score: 5.05
[4]
  PBM binding z-score: 2.31
[5]
  PBM binding z-score: 5.69
[6]
  PBM binding z-score: 3.15
[7]
  PBM binding z-score: 0.728
[8]
  PBM binding z-score: 1.77

## CCTTATGGGTCAAGGTTATAGCACGGGTGGTACG
[1]
  PBM binding z-score: 2.91
[2]
  PBM binding z-score: 4.01
[3]
  PBM binding z-score: 4.26
[4]
  PBM binding z-score: 0.11
[5]
  PBM binding z-score: 3.78
[6]
  PBM binding z-score: 2.22
[7]
  PBM binding z-score: 0.64
[8]
  PBM binding z-score: 1

## GATACAGGGTCAGCTAGAGGCCAGCGTATGGAAA
[1]
  PBM binding z-score: 3.69
[2]
  PBM binding z-score: 6.91
[3]
  PBM binding z-score: 5.12
[4]
  PBM binding z-score: 0.996
[5]
  PBM binding z-score: 4.79
[6]
  PBM binding z-score: 3.11
[7]
  PBM binding z-score: 0.434
[8]
  PBM binding z-score: 0.825

## GCTAGCAGGCCATTTGGGTCGCTCAATGACGGGC
[1]
  PBM binding z-score: -0.128
[2]
  PBM binding z-score: -0.381
[3]
  PBM binding z-score: -0.146
[4]
  PBM binding z-score: -0.286
[5]
  PBM binding z-score: -0.42
[6]
  PBM binding z-score: -0.00184
[7]
  PBM binding z-score: -0.914
[8]
  PBM binding z-score: -0.635

## TCTAGTTGGTCACAGAGGTCACACACGACGGGTA
[1]
  PBM binding z-score: 4.61
[2]
  PBM binding z-score: 5.8
[3]
  PBM binding z-score: 5.57
[4]
  PBM binding z-score: 1.63
[5]
  PBM binding z-score: 6.43
[6]
  PBM binding z-score: 3.97
[7]
  PBM binding z-score: 2.54
[8]
  PBM binding z-score: 4.18

## TATACAGGGTCAAAGGCCAGGGTACGAATGTCGA
[1]
  PBM binding z-score: 3.71
[2]
  PBM binding z-score: 5.77
[3]
  PBM binding z-score: 5.14
[4]
  PBM binding z-score: 2.73
[5]
  PBM binding z-score: 7.42
[6]
  PBM binding z-score: 3.73
[7]
  PBM binding z-score: 1.2
[8]
  PBM binding z-score: 3.31

## GCTCGGAGTACAAGGTCAGAGCTTTGTCCGTAGA
[1]
  PBM binding z-score: 2.65
[2]
  PBM binding z-score: 2.42
[3]
  PBM binding z-score: 2.48
[4]
  PBM binding z-score: 1.1
[5]
  PBM binding z-score: 2.11
[6]
  PBM binding z-score: 2.63
[7]
  PBM binding z-score: 1.23
[8]
  PBM binding z-score: 0.858

## TCATATAGGTAAAGGTGAAGGTCGAACGATATGA
[1]
  PBM binding z-score: 2.28
[2]
  PBM binding z-score: 2.15
[3]
  PBM binding z-score: 2.07
[4]
  PBM binding z-score: 0.787
[5]
  PBM binding z-score: 2.51
[6]
  PBM binding z-score: 1.82
[7]
  PBM binding z-score: 0.00279
[8]
  PBM binding z-score: 0.402

## CAAATTAGGTCACGAAAGGTCAAAGTCGAATGAC
[1]
  PBM binding z-score: 6.08
[2]
  PBM binding z-score: 8.12
[3]
  PBM binding z-score: 8.73
[4]
  PBM binding z-score: 2.57
[5]
  PBM binding z-score: 8.6
[6]
  PBM binding z-score: 5.25
[7]
  PBM binding z-score: 3.01
[8]
  PBM binding z-score: 3.61

## ACTATTAGTTGAAACGAGGGCAACCGATAGGTTG
[1]
  PBM binding z-score: 1.25
[2]
  PBM binding z-score: 1.01
[3]
  PBM binding z-score: 1.11
[4]
  PBM binding z-score: 0.84
[5]
  PBM binding z-score: 0.792
[6]
  PBM binding z-score: 3.41
[7]
  PBM binding z-score: 0.358
[8]
  PBM binding z-score: 1.1

## CCTTACGGGTCAATGTTATAGCACGGGTGGTACG
[1]
  PBM binding z-score: 2.54
[2]
  PBM binding z-score: 4.03
[3]
  PBM binding z-score: 3.85
[4]
  PBM binding z-score: 0.842
[5]
  PBM binding z-score: 4.04
[6]
  PBM binding z-score: 1.85
[7]
  PBM binding z-score: -0.227
[8]
  PBM binding z-score: 0.834

## ATATGTAGGTTAAGGGTCAGTCAGGTTGGTTCGC
[1]
  PBM binding z-score: 3.81
[2]
  PBM binding z-score: 4.01
[3]
  PBM binding z-score: 3.14
[4]
  PBM binding z-score: 1.4
[5]
  PBM binding z-score: 4.19
[6]
  PBM binding z-score: 2.78
[7]
  PBM binding z-score: 1.68
[8]
  PBM binding z-score: 2.75

## CCTTTCGGGTCAAGGTTATAGCACGGGTGGTACG
[1]
  PBM binding z-score: 3.76
[2]
  PBM binding z-score: 5.07
[3]
  PBM binding z-score: 5.07
[4]
  PBM binding z-score: 2.03
[5]
  PBM binding z-score: 5.56
[6]
  PBM binding z-score: 3.97
[7]
  PBM binding z-score: 3.16
[8]
  PBM binding z-score: 1.97

## ATCTCTAGGTAACCAAGTTCAGTGGATGCCGAAC
[1]
  PBM binding z-score: 1.38
[2]
  PBM binding z-score: 0.761
[3]
  PBM binding z-score: 0.959
[4]
  PBM binding z-score: 0.576
[5]
  PBM binding z-score: 0.536
[6]
  PBM binding z-score: 1.46
[7]
  PBM binding z-score: 0.709
[8]
  PBM binding z-score: 2.45

## GGAACGAGGGCAGTCGAGTTGATAGCATGGCGAT
[1]
  PBM binding z-score: 0.327
[2]
  PBM binding z-score: 0.643
[3]
  PBM binding z-score: 1.18
[4]
  PBM binding z-score: 1.1
[5]
  PBM binding z-score: 0.35
[6]
  PBM binding z-score: 1.52
[7]
  PBM binding z-score: -0.895
[8]
  PBM binding z-score: 1.02

## CCTACCGGGCCAAAGGTCATTGATTCCAATGCTC
[1]
  PBM binding z-score: 4.57
[2]
  PBM binding z-score: 5.86
[3]
  PBM binding z-score: 4.58
[4]
  PBM binding z-score: 0.593
[5]
  PBM binding z-score: 6.64
[6]
  PBM binding z-score: 3.68
[7]
  PBM binding z-score: 1.12
[8]
  PBM binding z-score: 2.38

## CCCAGTTGGTCAGGAGGTCACACACCGGATATGA
[1]
  PBM binding z-score: 4.41
[2]
  PBM binding z-score: 4.87
[3]
  PBM binding z-score: 4.25
[4]
  PBM binding z-score: -0.0617
[5]
  PBM binding z-score: 4.6
[6]
  PBM binding z-score: 3.52
[7]
  PBM binding z-score: 2.63
[8]
  PBM binding z-score: 2.66

## TCTAGTTGGTCAAAGGTCACATACTCGAAATGCG
[1]
  PBM binding z-score: 5.18
[2]
  PBM binding z-score: 6.93
[3]
  PBM binding z-score: 6.01
[4]
  PBM binding z-score: 1.65
[5]
  PBM binding z-score: 7.86
[6]
  PBM binding z-score: 3.89
[7]
  PBM binding z-score: 1.76
[8]
  PBM binding z-score: 2.75

## TAGCCTAGGTCAGATCGGGCCAGTATGCGCTATA
[1]
  PBM binding z-score: 2.29
[2]
  PBM binding z-score: 2.85
[3]
  PBM binding z-score: 3.88
[4]
  PBM binding z-score: -0.301
[5]
  PBM binding z-score: 1.48
[6]
  PBM binding z-score: 4.04
[7]
  PBM binding z-score: 0.0471
[8]
  PBM binding z-score: -0.51

## GCTAGTTGGTCAGTAAAAGGTCATACACCGGTCG
[1]
  PBM binding z-score: 4.93
[2]
  PBM binding z-score: 4.81
[3]
  PBM binding z-score: 3.6
[4]
  PBM binding z-score: 0.515
[5]
  PBM binding z-score: 4.8
[6]
  PBM binding z-score: 3.39
[7]
  PBM binding z-score: 1.35
[8]
  PBM binding z-score: 2.09

## CCTGCTAGGTCAATGGACAGCTAAAGCAGCTCGC
[1]
  PBM binding z-score: 2.51
[2]
  PBM binding z-score: 3.34
[3]
  PBM binding z-score: 4.17
[4]
  PBM binding z-score: 1.5
[5]
  PBM binding z-score: 1.8
[6]
  PBM binding z-score: 1.95
[7]
  PBM binding z-score: 0.0455
[8]
  PBM binding z-score: 0.153

## CCTATTAGTTGACCATAAGGACAACCGAAGCTCG
[1]
  PBM binding z-score: 1.71
[2]
  PBM binding z-score: 1.36
[3]
  PBM binding z-score: 1.28
[4]
  PBM binding z-score: 0.69
[5]
  PBM binding z-score: 0.852
[6]
  PBM binding z-score: 3.42
[7]
  PBM binding z-score: 3.91
[8]
  PBM binding z-score: 1.1

## GCTAGCAGGCAATTTGGGTCACTCAATGACGGGC
[1]
  PBM binding z-score: 1.55
[2]
  PBM binding z-score: 0.628
[3]
  PBM binding z-score: 0.847
[4]
  PBM binding z-score: -0.416
[5]
  PBM binding z-score: 0.683
[6]
  PBM binding z-score: 2.76
[7]
  PBM binding z-score: 0.687
[8]
  PBM binding z-score: -0.322
